# NS1 function inh: qHTS Assay for Inhibitors of Influenza NS1 Protein Function; Potency, µM (series often up to 46.1 µM); 270,000 compounds, 0.4% hits; AID 2326, 2010; calls by dose curve; further: actives are rising curves; nearly all actives have a fitted effect of over 50% in size
#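 Read-out: OD600 growth recovery of NS1-expressing budding yeast. Cells grown overnight at 30C in -URA glucose medium, washed, resuspended and diluted 1:100 in 2% galactose assay medium, pH 6.0. Same strain lacking NS1 served as positive control.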
# Pf growth 96h: Primary qHTS for delayed death inhibitors of the malarial parasite plastid, 96 hour incubation. P. falciparum luciferase reporter growth, 96 h. Potency, µM (top dose mostly 28.7 µM), usual class: inhibitors. 320,000 compounds, 6.9% hits. AID 504834, 2011
#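 Parasite growth measured via integrated firefly luciferase reporter in P. falciparum. Infected erythrocytes at 2% hematocrit, 0.05% parasitemia final were treated 96 hours at 37 C under 5% CO2, and luminescence was read.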
# Pf growth 48h: Primary qHTS for delayed death inhibitors of the malarial parasite plastid, 48 hour incubation | P. falciparum luciferase growth in erythrocytes, 48 h | AID 504832, 2011 | 310,000 compounds, 5.9% hits | Potency, µM (series often up to 28.7 µM), actives largely listed as inhibitors
#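 Firefly luciferase activity from engineered P. falciparum reports growth; inhibitors lower the luminescent signal. Cultures contained 2% hematocrit erythrocytes at 0.1% final parasitemia.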
# Sm TGR inh: qHTS Assay for the Inhibitors of Schistosoma Mansoni Peroxiredoxins | 360,000 compounds, 3% hits | AID 485364, 2010 | Schistosoma mansoni thioredoxin glutathione reductase (TGR), Q962Y6 | purified TGR, DTNB reduction, TNB absorbance 405 nm | Potency, µM (titrated, usually from 114 µM), most hits filed as inhibitors; further: nearly all actives have a fitted effect of over 60% in size
#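 TGR 20 nM + NADPH 100 uM (dispensed conc.), cpd preinc 15 min RT; start with NADPH (500 uM addition) then DTNB (15 mM addition). Kinetic TNB absorbance, 405 nm filter. Four-parameter Hill fit across titration.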
# CHX counter: Cycloheximide Counterscreen for Small Molecule Inhibitors of Shiga Toxin; cell reporter, cycloheximide protein synthesis inhibition counterscreen; max response, %; 300,000 compounds, 12% hits; AID 2314, 2010; in the data active means max response mostly above about 13%, no sharp cut-off; inactive means mostly below about 14%; further: read at 38.3 µM for the half of the compounds with a filed dose
# Shiga toxin inh: A qHTS for Small Molecule Inhibitors of Shiga Toxin; Vero cells, Shiga toxin protein synthesis inhibition reporter; inhibition, % at 38.7 µM; 290,000 compounds, 9.2% hits; in the data active means inhibition mostly above about 28%, no sharp cut-off; inactive means mostly below about 43%
# A number is an active result; – = inactive; ? = inconclusive; · = no result given; [ ] = dose if it differs, or a comment. An excerpt weighted towards active compounds, which were near 21% of everything screened. Unless noted, the call rests on the fitted dose curve; in most records, active means well fitted curve in the direction sought with a large enough effect; inconclusive means small, poorly fitted or top-dose-only effect, or another doubt; inactive means no such curve, though single readings can be large; an effect the other way counts as inactive or inconclusive.
SMILES,NS1 function inh,Pf growth 96h,Pf growth 48h,Sm TGR inh,CHX counter,Shiga toxin inh
CN(C)c1oc(-c2ccccc2Cl)nc1S(=O)(=O)c1ccccc1,–,6.6µM,·,–,–,–
C=C1c2cc3c(cc2NC(=S)N1Cc1ccccc1)OCO3,–,?,12µM,–,–,–
COc1ccc(C)cc1NC(=O)CSc1nnc(-c2ccc(C)cc2)o1,–,–,·,–,–,–
O=C(N/N=C/c1ccccc1)c1ccc(OCc2ccccc2)cc1,·,–,–,–,–,–
CCN(CC)CCCNC(=O)c1cc2c(=O)n(C)c3ccccc3c2n1C,–,10.4µM,·,–,–,–
CCOC(=O)Nc1ccc2c(CN3C(=O)NC4(CCCC4)C3=O)cc(=O)oc2c1,–,?,?,–,–,–
O=C1NN(c2ccccc2)C(=O)/C1=C\c1ccccc1,–,?,–,?,–,–
O=C(COC(=O)CSc1ccc([N+](=O)[O-])cc1)NCc1ccco1,·,–,–,?,·,·
CC(Sc1nc2nn(-c3ccccc3)c(=O)c-2c2n1CCCCC2)C(N)=O (centres undefined),–,·,–,–,–,–
O=C(Nc1ccnn1C1CCN(C(=O)c2ccc(F)c(Cl)c2)CC1)C1CC1,–,?,–,–,–,–
COc1ccc(NC(=O)[C@H](Cc2c[nH]c3ccccc23)NC(=O)[C@@H]2Cc3ccccc3CN2)cc1,–,?,?,–,19,–
CC(C)CN(C(=O)c1ccc(F)cc1F)c1c(N)n(CC(C)C)c(=O)[nH]c1=O,–,–,–,–,–,–
CCCc1cc(C(=O)Nc2nccs2)cs1,–,·,–,–,57,60
COc1ccc2nc(C)cc(SCC(=O)N/N=C/c3ccc(O)cc3O)c2c1,–,–,?,–,–,–
COCCCN1C(=O)c2ccc(C(=O)Nc3ccccc3OC)cc2C1=O,–,4.65µM,–,–,–,–
CCOC(=O)N1CCN(C(=O)CSCC(=O)Nc2nc(-c3cccs3)cs2)CC1,–,–,–,–,–,–
O=C(C1CCCN(Cc2ccccc2)C1)N1CCc2ccccc2C1 (centres undefined),–,–,·,–,–,–
COc1cccc(C(=O)Nc2ccc3nc(N4CCN(c5ncccn5)CC4)cc(C)c3c2)c1OC,–,?,?,–,14,–
c1ccc(-c2nnc(CN3CCN(c4ccccn4)CC3)o2)cc1,·,·,·,–,·,·
Cc1ccc(N2CC(=O)N(c3ccc(C)cc3)CC2=O)cc1,–,–,–,–,–,–
C=C(Cl)COc1ccc2c(CCCC)cc(=O)oc2c1,–,·,–,–,25.5,–
CCN(CC)c1ccc(CC2C(=O)N(C)C(=O)N(C)C2=O)cc1,–,–,?,14.1µM,–,–
CCC(=O)c1cc(F)c(N2CCN(C(=O)c3ccco3)CC2)cc1C,–,?,?,–,24.2,45.2
CCC12CN3CC(CC)(CN(C1)C3c1cccc(OC)c1O)C2=O (centres undefined),·,·,·,–,·,·
CN1C(=O)CSc2ccc(NC(=O)N3CCC(N4CCCCC4)CC3)cc21,–,12µM,·,–,–,–
SMILES,NS1 function inh,Pf growth 96h,Pf growth 48h,Sm TGR inh,CHX counter,Shiga toxin inh
Oc1ccc(Cl)cc1CNCc1ccc(Cl)cc1,·,5.9µM,3.7µM,–,·,·
O=C(c1cc(-c2ccc(Cl)cc2)on1)N1CCCC1,–,–,–,–,37,90
O=C1c2cc(F)ccc2-n2c1nc1ccccc1c2=O,–,0.029µM,0.033µM,–,–,–
Cc1cc2c(cc1S(=O)(=O)NC1CCCCC1C)OCC(=O)N2 (centres undefined),–,?,–,–,–,–
Cc1ccc(-c2nc(CSCC(=O)N3CCOCC3)c(C)o2)cc1,–,–,?,–,–,73
COc1ccc(S(=O)(=O)Cc2ccc(C(=O)NCc3ccco3)o2)cc1,–,–,·,40µM,–,–
CC(C)N1CCN(CCCc2ccccc2)CC1CCO (centres undefined),–,13µM,–,–,–,–
N#Cc1ccc(COC(=O)CN2C(=O)NC3(CCCC3)C2=O)cc1,·,–,?,–,·,·
CSCCC(=O)N1CCC(n2nccc2NC(=O)CCc2ccccc2)CC1,–,–,–,–,–,–
COc1ccc(OCc2cc(C(=O)N(C)Cc3cnccn3)no2)c(Cl)c1,–,?,–,–,46,78
COc1cc2ncnc(Nc3ccc(F)c(Cl)c3)c2cc1OCCCN1CCOCC1,·,·,0.54µM,·,·,·
Cc1cccc(C(CC(=O)N2CCCCC2)c2ccccc2)c1O (centres undefined),–,–,–,28.2µM,–,–
c1csc(-c2nc3nc4ccccc4nc3n2Cc2ccc3c(c2)OCO3)c1,–,–,?,–,12,33
O=C(NCc1ccco1)C1CCN(C(=O)c2ccc(Cl)cc2)CC1,·,?,–,–,·,·
CCN(CC)C(=O)C1CCCN(c2ccc([N+](=O)[O-])cc2/C=N/NC(=O)c2cccc(Br)c2)C1 (centres undefined),?,2.1µM,4.1µM,–,–,–
CN(C)S(=O)(=O)c1ccc2c(c1)C(=NNC(N)=O)c1cc(S(=O)(=O)N(C)C)ccc1-2,–,–,–,–,–,–
COc1ccc(N2Cc3ccccc3C2=O)cc1,–,2.94µM,–,–,35.4,·
Cc1cc(N2CCN(c3cccc(C)c3C)CC2)n2nc(C)c(-c3ccc(Cl)cc3)c2n1,·,·,·,–,·,·
CC1CCN(C(=O)CSc2ccc(-c3ccccc3)nn2)CC1,·,–,–,20µM,–,–
O=C(O)CSCC(=O)NCc1c(Cl)cccc1Oc1ccccc1,–,–,–,–,–,–
CCn1cc(C(=O)N2CCN(c3ccc(F)cc3)CC2)c(=O)c2cc(S(=O)(=O)N3CCOCC3)ccc21,·,·,·,–,·,·
COc1ccc2oc(-c3ccc(NC(=O)c4ccc(N5CCOCC5)c([N+](=O)[O-])c4)cc3)nc2c1,–,?,2.3µM,–,–,–
c1cc(CNc2ccc3c(c2)OCO3)ccn1,–,·,?,?,–,–
Cc1cc(F)ccc1NC(=O)Nc1ccc2c(c1)OCO2,–,–,–,–,12,–
CCCOc1ccc(C(=O)Nc2cccc(-c3nc4ccccc4[nH]3)c2)cc1,·,·,·,–,·,·
CS(=O)(=O)N(C(=O)NC(=O)NC12CC3CC(CC(C3)C1)C2)C1CCCCC1,·,–,–,–,–,–
CCC(C)(C)NC(=O)CN(C(=O)CCC(=O)Nc1nccs1)c1ccc(C)cc1,–,?,–,–,–,–
